From PubChem BioAssay (EPA / NIEHS) come the findings set out here.

The source made the active and inactive calls. How the source made its calls, unless noted: active means hit-call score of the fitted dose curve at least 0.9, where 1 is the maximum; inactive means score below 0.9.

Read-out in test [1]: Interleukin-1 alpha (IL1a), IL1A (gene 3552)
Put plainly: BSK_LPS_IL1a: BioMAP Diversity Plus: LPS Assay for Interleukin-1 alpha (IL1a) Biomarker Activity (AID 2283080). The note with it: primary human HUVEC with PBMC; actives raise or lower the signal. In outline: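 Primary human HUVEC and PBMC co-culture stimulated with LPS is dosed and harvested at 24 h. Both increases and decreases in ELISA-measured IL-1a are scored relative to DMSO.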

Read-out in test [2]: Monocyte Chemoattractant Protein-1 (MCP1), CCL2 (gene 6347)
Kind of test: BSK_LPS_MCP1: BioMAP Diversity Plus: LPS Assay for Monocyte Chemoattractant Protein-1 (MCP1) Biomarker Activity (AID 2283081).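 On AC50: secreted MCP-1 protein quantified by ELISA in culture supernatant.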 As to conditions: primary human HUVEC with PBMC; actives raise or lower the signal. In outline:
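Values derive from bidirectional fitting against DMSO of ELISA-measured MCP-1 in a human primary endothelial and mononuclear cell co-culture, 24 h after chemical addition under LPS activation.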

The nature of test [3]: BSK_LPS_PGE2: BioMAP Diversity Plus: LPS Assay for Prostaglandin E2 (PGE2) Biomarker Activity (AID 2283082). The note with it: primary human HUVEC with PBMC; actives raise or lower the signal. Put shortly: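 HUVEC plus human PBMC co-culture stimulated with LPS; secreted PGE2 quantified by ELISA 24 h after chemical dosing. Activity fitted bidirectionally against DMSO baseline; parallel SRB staining (0.1% SRB after 10% TCA fixation, 560 nm) flags overt cytotoxicity.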

Read-out in test [4]: Macrophage colony-stimulating factor (MCSF), CSF1 (gene 1435)
Put plainly: BSK_LPS_MCSF: BioMAP Diversity Plus: LPS Assay for Macrophage colony-stimulating factor (MCSF) Biomarker Activity (AID 2283083). The note with it: primary human HUVEC with PBMC; actives raise or lower the signal. In outline:
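Bidirectional fit versus DMSO of ELISA-measured M-CSF in co-cultured human umbilical vein endothelial cells and PBMC, sampled 24 h after dosing.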

Read-out in test [5]: Tissue Factor, F3 (gene 2152)
Kind of test: BSK_LPS_TissueFactor: BioMAP Diversity Plus: LPS Assay for Tissue Factor Biomarker Activity (AID 2283084). As to conditions: primary human HUVEC with PBMC; actives raise or lower the signal. Put shortly: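 Read-out: CD142 ELISA, 24 h. System: LPS-driven human endothelial/PBMC co-culture. Analysis: up- or down-signal fitted against DMSO.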

Read-out in test [6]: Tumor necrosis factor (Homo sapiens) (UniProt P01375)
Kind of test: BSK_LPS_TNFa: BioMAP Diversity Plus: LPS Assay for Tumour Necrosis Factor alpha (TNFa) Biomarker Activity (AID 2283085). As to conditions: primary human HUVEC with PBMC; actives raise or lower the signal. In outline:
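Human umbilical vein endothelial cells co-cultured with PBMC and stimulated with LPS. TNFa was measured by ELISA 24 h after chemical dosing, fitted bidirectionally relative to DMSO.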

Read-out in test [7]: Vascular cell adhesion molecule 1 (VCAM1), VCAM1 (gene 7412)
Kind of test: BSK_LPS_VCAM1: BioMAP Diversity Plus: LPS Assay for Vascular cell adhesion molecule 1 (VCAM1) Biomarker Activity (AID 2283086). The note with it: primary human HUVEC with PBMC; actives raise or lower the signal. In outline:
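Human umbilical vein endothelial cells co-cultured with PBMC and stimulated with LPS; VCAM-1 measured by ELISA 24 h after dosing. Bidirectional curve fitting against DMSO baseline; cytotoxicity tracked in parallel by SRB total-protein staining.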

Read-out in another test: CD38, CD38 (gene 952)
Put plainly: BSK_SAg_CD38: BioMAP Diversity Plus: SAg Assay for CD38 Biomarker Activity (AID 2283087). The note with it: primary human HUVEC with PBMC; actives raise or lower the signal. In outline: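 Human HUVEC plus PBMC co-culture stimulated with superantigen; CD38 measured by ELISA 24 h after chemical dosing. Fluorescence read-out, bidirectional fit against DMSO; cytotoxicity tracked in parallel by SRB and Alamar Blue.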

Read-out in the next test: CD40, CD40 (gene 958)
Kind of test: BSK_SAg_CD40: BioMAP Diversity Plus: SAg Assay for CD40 Biomarker Activity (AID 2283088). The note with it: primary human HUVEC with PBMC; actives raise or lower the signal. Put shortly: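 Endpoint derived by fitting increases or decreases versus DMSO controls. CD40 is detected by fluorescence ELISA in a human vascular co-culture of endothelium and PBMC at 24 h.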

Read-out in another test: CD69, CD69 (gene 969)
Kind of test: BSK_SAg_CD69: BioMAP Diversity Plus: SAg Assay for CD69 Biomarker Activity (AID 2283089).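 On AC50: cell surface CD69 protein quantified by ELISA with fluorescence detection.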 The note with it: primary human HUVEC with PBMC; actives raise or lower the signal. Put shortly:
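ELISA, fluorescence read-out: CD69 on human umbilical vein endothelial cell + PBMC co-culture, 24 h post-dosing. Gain or loss of signal fitted bidirectionally against DMSO baseline.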

Read-out in test [8]: Monocyte Chemoattractant Protein-1 (MCP1), CCL2 (gene 6347)
Put plainly: BSK_SAg_MCP1: BioMAP Diversity Plus: SAg Assay for Monocyte Chemoattractant Protein-1 (MCP1) Biomarker Activity (AID 2283090). As to conditions: primary human HUVEC with PBMC; actives raise or lower the signal. Put shortly:
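MCP-1 levels in the endothelial–PBMC SAg co-culture were quantified by ELISA at 24 h post-dosing; both increases and decreases versus DMSO scored. Cytotoxicity monitored by SRB total protein in parallel cultures.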

Read-out in test [9]: E-selectin (Homo sapiens) (UniProt P16581)
Put plainly: BSK_SAg_Eselectin: BioMAP Diversity Plus: SAg Assay for Eselectin Biomarker Activity (AID 2283091). The note with it: primary human HUVEC with PBMC; actives raise or lower the signal. Put shortly: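 Endpoint values derive from bidirectional fitting relative to DMSO, using ELISA-measured E-selectin in a human vascular co-culture (umbilical vein endothelium plus PBMC) sampled 24 h after dosing.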

Read-out in test [10]: Monokine induced gamma interferon (MIG), CXCL9 (gene 4283)
Put plainly: BSK_SAg_MIG: BioMAP Diversity Plus: SAg Assay for Monokine induced gamma interferon (MIG) Biomarker Activity (AID 2283092). As to conditions: primary human HUVEC with PBMC; actives raise or lower the signal. In outline: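 ELISA readout of MIG/CXCL9; primary human umbilical vein endothelial cells co-cultured with peripheral blood mononuclear cells; 24 h post-dose; gain/loss fit vs DMSO baseline.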

Test [11] in a line: BSK_SAg_PBMCCytotoxicity: PBMC Cytotoxicity Assessment in the BioMAP Diversity Plus: SAg Assay (AID 2283093).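 Further: PBMC viability measured as Alamar Blue reduction fluorescence at 546/580 nm; fitted both ways against DMSO so a hit may be loss or gain of signal.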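 On AC50: PBMC superantigen activated with SEB plus TSST-1 one hour after compound addition.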 As to conditions: primary human HUVEC with PBMC. In outline:
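Human umbilical vein endothelial cells co-cultured with PBMC; PBMC (75,000/well) pre-treated with compound 1 h, then activated with SEB and TSST-1 (20 ng/mL final each) for 90 h. Alamar Blue added 6 h, fluorescence 546/580 nm; bidirectional fit versus DMSO.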

Read-out in test [12]: Interleukin-8 (IL8), CXCL8 (gene 3576)
Put plainly: BSK_SAg_IL8: BioMAP Diversity Plus: SAg Assay for Interleukin-8 (IL8) Biomarker Activity (AID 2283094). As to conditions: primary human HUVEC with PBMC; actives raise or lower the signal. In outline: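 Human umbilical vein endothelial cells co-cultured with PBMC, stimulated with superantigen; IL-8 measured by ELISA 24 h after chemical dosing. Bidirectional fitting versus DMSO; SRB staining in parallel cultures tracks cytotoxicity.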

The nature of test [13]: BSK_SAg_Proliferation: Cell Proliferation Assessment in the BioMAP Diversity Plus: SAg Assay (AID 2283095). The note with it: primary human HUVEC with PBMC. Put shortly: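 Human umbilical vein endothelial cells co-cultured with PBMC; sulforhodamine B total-protein staining (0.1% SRB after 10% TCA fixation, absorbance 560 nm) at 96 h in sub-confluent culture. Fitted bidirectionally against DMSO.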

Test [14] in a line: BSK_SAg_SRB: Viability Assessment in the BioMAP Diversity Plus: SAg Assay (AID 2283096).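 Further: cells read one day after compound addition; hits may be either gain or loss of signal compared with DMSO.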 As to conditions: primary human HUVEC with PBMC. In outline:
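Endothelial/PBMC primary human co-culture; compound 24 h; fix 10% TCA, stain 0.1% SRB, A560; protein content as cytotoxicity proxy; bidirectional curve fit, DMSO = baseline.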

In test [15] the target is human CYP2D6, CYP2D6 (gene 1565) (UniProt P10635). Put plainly: NVS_ADME_hCYP2D6: NovaScreen (NVS) CYP450-related Enzyme Activity (ADME) Assay for human CYP2D6 (AID 2283107; active means hit-call score of the fitted dose curve at least 0.9, where 1 is the maximum). In outline: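 Biochemical fluorescence assay, insect-cell-derived enzyme. Read at 1 h; inhibition taken from loss of signal against acetonitrile. Screened at 10 uM in duplicate, with concentration series for actives.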
Sequence of human CYP2D6, CYP2D6 (gene 1565) (P10635 whole entry, looked up): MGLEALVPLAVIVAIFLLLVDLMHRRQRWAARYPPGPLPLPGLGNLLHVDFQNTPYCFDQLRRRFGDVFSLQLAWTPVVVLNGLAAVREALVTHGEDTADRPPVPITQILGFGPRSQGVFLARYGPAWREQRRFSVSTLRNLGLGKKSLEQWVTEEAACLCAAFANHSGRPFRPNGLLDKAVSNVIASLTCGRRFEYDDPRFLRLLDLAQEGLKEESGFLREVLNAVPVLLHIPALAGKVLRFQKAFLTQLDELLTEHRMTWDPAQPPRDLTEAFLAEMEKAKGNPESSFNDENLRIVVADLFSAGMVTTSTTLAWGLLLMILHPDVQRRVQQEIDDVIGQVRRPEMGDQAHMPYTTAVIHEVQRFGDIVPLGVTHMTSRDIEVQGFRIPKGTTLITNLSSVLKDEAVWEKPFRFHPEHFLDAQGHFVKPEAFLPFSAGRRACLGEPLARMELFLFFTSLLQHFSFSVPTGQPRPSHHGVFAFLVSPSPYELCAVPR

Sequence of Tumor necrosis factor (Homo sapiens) (P01375 whole entry, looked up): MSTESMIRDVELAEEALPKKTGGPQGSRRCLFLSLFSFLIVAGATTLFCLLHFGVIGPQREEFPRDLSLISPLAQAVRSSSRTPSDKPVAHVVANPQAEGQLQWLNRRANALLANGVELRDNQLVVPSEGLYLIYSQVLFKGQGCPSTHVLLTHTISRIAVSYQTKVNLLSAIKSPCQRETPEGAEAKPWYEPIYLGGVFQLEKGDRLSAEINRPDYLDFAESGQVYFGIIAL
Sequence of E-selectin (Homo sapiens) (P16581 whole entry, looked up): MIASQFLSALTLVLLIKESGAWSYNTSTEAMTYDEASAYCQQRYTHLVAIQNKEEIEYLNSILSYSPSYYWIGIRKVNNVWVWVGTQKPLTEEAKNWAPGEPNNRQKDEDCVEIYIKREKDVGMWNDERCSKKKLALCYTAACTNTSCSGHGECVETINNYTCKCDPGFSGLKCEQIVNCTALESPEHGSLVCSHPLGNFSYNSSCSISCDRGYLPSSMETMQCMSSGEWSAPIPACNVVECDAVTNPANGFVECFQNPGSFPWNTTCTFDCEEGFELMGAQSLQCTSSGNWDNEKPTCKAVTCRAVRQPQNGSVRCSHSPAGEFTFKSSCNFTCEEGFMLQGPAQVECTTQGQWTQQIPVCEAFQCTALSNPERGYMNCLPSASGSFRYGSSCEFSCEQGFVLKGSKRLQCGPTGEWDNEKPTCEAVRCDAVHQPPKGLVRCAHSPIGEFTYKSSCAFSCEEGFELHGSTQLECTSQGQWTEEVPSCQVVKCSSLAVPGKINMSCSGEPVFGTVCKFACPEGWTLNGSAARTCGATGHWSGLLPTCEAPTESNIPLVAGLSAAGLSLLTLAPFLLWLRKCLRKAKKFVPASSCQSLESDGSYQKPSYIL

The term AC50 denotes the concentration at which the activity in the assay is half-maximal. Turning to `CCCCCCCOC(=O)c1ccccc1C(=O)OCCCCCCC`, the result in test [1], in test [2], in [3], in [4], in [5] and in test [6] was inactive. The outcome in test [7] was “inactive”; in the test with CD38, CD38 (gene 952) it was “inactive”; with CD40, CD40 (gene 958), “inactive”; in the test with CD69, CD69 (gene 969), “inactive”; in test [8], “inactive”; in [9], “inactive”. Further, the result in [10], in [12], in test [13] and in test [14] was inactive. Also, the concentration at half-maximal activity (AC50) in test [11] was 3.28 µM (active).
In the case of `FC(F)(F)C(F)(F)C(F)(F)C(F)(F)C(F)(F)C(F)(F)C(F)(F)C(F)(F)F`, the outcome in test [1], in [2], in [3], in [4], in test [5] and in test [6] was inactive. The outcome was “inactive” in test [7]; “inactive” with CD38, CD38 (gene 952); “inactive” in the test with CD40, CD40 (gene 958); “inactive” with CD69, CD69 (gene 969); “inactive” in test [8]; “inactive” in test [9]. Also, the outcome in test [10], in [11], in [12], in test [13] and in [14] was inactive.
Consider `CCCCCCCCCCCCCCCC[N+](C)(C)Cc1ccccc1`, for which the concentration at half-maximal activity (AC50) in test [1] was 9.26 µM (active); in [2], 11.4 µM (active); in test [4], 1.74 µM (active); in test [5], 10.7 µM (active); in test [6], 3.79 µM (active); in [7], 3.77 µM (active). Besides, the AC50 with CD38, CD38 (gene 952) was 13 µM (active); with CD40, CD40 (gene 958) it was 14.7 µM (active); in the test with CD69, CD69 (gene 969) it was 12.4 µM (active); in test [8] it was 2.97 µM (active); in test [9] it was 20 µM (active); in test [10], 2.96 µM (active). Moreover, the concentration at half-maximal activity (AC50) is 1.17 µM (active) in test [11]; 10 µM (active) in test [12]; 0.456 µM (active) in test [13]; 5.21 µM (active) in test [14]; 0.401 µM (active) in [15]. Besides, the result in test [3] was inactive.
